Reference: PubChem BioAssay (NCI)
Several values for one entry are separate records, joined by “and”; a condition that tells them apart may be missing. Equal entries are not always repeated. Compounds without any hit were thinned out: in the full panel of roughly 83,000, 20% have a hit.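 Plates (96-well) were seeded with cells, treated with compound at one concentration, and incubated for 48 hours before percent growth was determined.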 Activity calls are given as the source filed them. The calls were made as follows: active = growth percent below 10; inactive = the rest.

What follows are molecules tested on MDA-MB-468 breast (assay: NCI-60 one-dose screen, 48 h (100 = growth as untreated, 0 = no growth, -100 = all killed)). Settings: 10 µM unless noted.

| SMILES | growth |
| --- | --- |
| Cn1c(=O)c2nc(/C=C/c3ccccc3)c(=O)[nH]c2n(C)c1=S | 103% (inactive) |
| NCCN1CCN(c2nccc(-c3ccc4ccccc4c3)n2)CC1 | 56.2% (inactive) |
| COc1cc(OCc2cccc(-c3ccc4c(c3)OCCO4)c2C)cc(OC)c1C=O | 21.8% (inactive) |
| Nc1nc(N)c2c(n1)NC(c1ccc(F)cc1)CC(c1ccc(Nc3nc(NCCO)nc(Nc4ccc(Cl)cc4)n3)cc1)=N2 (stereo unspecified) | -68.5% (active) |
| Cc1ccc(C(=O)Nc2ccccc2C(=O)N/N=C(\c2ccccc2)c2ccccn2)cc1 | -1.12% (active) |
| O=c1[nH]c2ccccc2cc1CSc1ccccc1Nc1nccc(-c2ccc(Cl)cc2)n1 | 99.3% (inactive) |
| CC1=CC(=O)C=CC1=Nc1ccc(N(C)C)cc1 | 48.8% (inactive) and -87.8% (active) |
| C=C(C)[C@@H]1CC[C@]2(CO)CC[C@]3(C)[C@H](CC[C@@H]4[C@@]5(C)CCCNC(C)(C)[C@@H]5CC[C@]43C)[C@@H]12 | 11.7% (inactive) |
| Cl.[Pt].[c-]1ccccc1-c1ccccn1.c1ccc(P(c2ccccc2)C([PH+](c2ccccc2)c2ccccc2)[PH+](c2ccccc2)c2ccccc2)cc1 | -6.8% (active) |
| CN1[C@@H]2CC[C@H]1/C(=C\c1ccccc1)C(=O)/C2=C/c1ccccc1 | 16.2% (inactive) |
| CN(C)CCCN1c2ccccc2Sc2ccc(Cl)cc21 | 9.1% (active) and 105% (inactive) and 77.4% (inactive) |
| O=C(CSc1nc2ccccc2c(=O)n1-c1ccccc1)Nc1ccc(-c2nc3ccc([N+](=O)[O-])cc3[nH]2)cc1 | 81.5% (inactive) |
| COc1ccc(/C(=N\N)C(=O)c2ccccc2)cc1 (tested in a mixture with another compound) | 89% (inactive) |
| COC12CC(=O)C(C(C)=O)=C(O)C1(C)c1c(O)c(C)c(O)c(C(C)=O)c1O2 (stereo unspecified) | 68.9% (inactive) |
| N#CC(C#N)=C(C#N)c1c[nH]c2ccccc12 | 38.8% (inactive) |
| O=S(=O)(Oc1ccc(-c2cn3ccoc3n2)cc1)c1cccc(C(F)(F)F)c1 | 86.9% (inactive) |
| c1ccc(CCNc2c3ccccc3nc3ccccc23)cc1 | -11.4% (active) |
| COC(=O)Nc1nc2ccc(C(=O)c3cccc(I)c3)cc2[nH]1 | 2.93% (active) |
| CCc1c(C(=O)NCc2c(O)ccc3cccc(O)c23)[nH]c(C)c1C(C)=O | 18.5% (inactive) |
| CCCCC1COc2cccc3c2N1C=C/C3=C\C(=O)n1ccc2ccccc21 (stereo unspecified) | 12.3% (inactive) |
| COc1ccc2oc3c(C)c4c(c(C)c3c2c1)C(=O)N(Cc1ccccc1)C4=O | 100% (inactive) |
| COc1ccc(-c2nn(C(=O)NCCN(C)C)cc2-c2ccncc2)cc1Cl | 4.11% (active) |
| CCCCCCCCCCCCCCCc1ccc(N)c(OC2OC(CO)C(O)C(O)C2O)c1 (stereo unspecified) | 76.5% (inactive) |
| c1ccc2[nH]c(-c3ccc(-c4nccc5c4[nH]c4ccccc45)cc3)nc2c1 | 44.8% (inactive) |
| O=C1NC(=O)C(c2ccccc2)O1 (stereo unspecified) | 106% (inactive) |
| CN(C)C(=O)C1=NC(CO)C(=O)N(c2ccc(Cl)cc2)N1 (stereo unspecified) | 95.2% (inactive) |
